According to PubChem BioAssay AID1347417 (National Center for Advancing Translational Sciences (NCATS), 2020):
In all, about 120,000 compounds went through this assay and about 5,300 (4.4%) were called active. Not shown: some 22% with an inconclusive outcome. Calls come from the whole dose curve; as a rule, active = well fitted inhibition curve with a large enough effect; inconclusive = small, poorly fitted or top-dose-only effect; inactive = no such curve, though single readings can be large or run the other way. What follows is part of a selection rich in actives, with near analogues and random picks from the rest. A call without a number means that no potency is given here.

assay: qHTS Primary assay for Inhibitors of Plasmodium falciparum Dd2 growth in vitro; note: nearly all actives have a fitted effect of over 65% in size; conditions: P. falciparum Dd2 growth, SYBR Green, 72 h; series mostly up to 28.9 µM
Description: Malaria, a parasitic disease spread to humans through the bite of a Plasmodium infected Anopheles mosquito, continues to be a global health burden affecting millions of people, with an estimated 228 million cases and 405,000 deaths in 2018. Concerns about safety and limitations of current antimalarial treatments strongly emphasize the need to develop new therapeutic options. The scarce number of chemotypes and validated drug targets with efficacy against the liver stage, have hindered development of new antimalarials. To address this, a chemoprophylactic drug discovery effort was conducted through a combined phenotypic high-throughput asexual blood stage and liver stage screen, providing a robust foundation to identify liver-stage active lead chemotypes. Compounds were initially screened against Plasmodium falciparum Dd2 strain parasites using a in vitro SYBRGreen-1 based 72 hr proliferation assay to identify novel chemotypes to advance to liver stage assays. NIH/NCATS Early Translation Branch Assay Submitter (PI): Anton Simeonov Ph.D.
Malaria-vivax Assay Protocol: PROTOCOL TABLE (as described by Inglese et al., 2007) SEQUENCE No. (e.g., 1, 2, 3, etc.); […] (e.g., Cells, Incubation, Reagent, etc.); VALUE; DESCRIPTION SEQUENCE, Parameter, Description 1; Reagent; 3 uL complete malaria growth medium, 1536 TC treated Black clear bottom plate 2; Controls; 23 nL positive control artesunate (300 nM final) to column 1; Neutral control DMSO to columns 2-4 3; Compound; 23 nL of compounds in dose response concentration (29 uM to 0.5 nM final) 4; Reagent; 5 uL malaria infected red blood cells (2.5% hematocrit final, 0.3% parasitemia 5; Time; 72 hours at 37C (5% O2, 5% CO2, 90% N2; 95% Rh) 6; Reagent; 2 uL lysis buffer/SYBRGreen-1, 25 sec shake immediately following dispense 7; Time; ~16 hours at 37C (5% O2, 5% CO2, 90% N2; 95% Rh) 8; Detector; EnVision (PerkinElmer) bottom read at 485/14nm excitation and 535/25 nm emission NOTES (numbers refer to sequence above): 1; Complete Malaria Growth Media: 1X RPMI-1640 w/L-glutamine, 5.5g/L Albumax II, 367 uM Hypoxanthine, 25 mM HEPES, 0.25% Sodium Bicarbonate, 35 uM Gentamicin sulfate 2; Controls were added using the Kalypsis Pintool (Wako USA) equipped with 1536 pinhead 3; Compounds were added in a 7-point, titration with a high final concentration of 29 uM by Pintool from seven inter-plate titrations of library plates and two DMSO control plates at the beginning and end (see Yasgar et al., 2008). 4; Red blood cells infected with Plasmodium falciparum Dd2 parasites were used. 6; Lysis buffer: 20 mM Tris-HCl, 10 mM EDTA, 0.16% Saponin, 1.6% Triton-X, 10X SYBR Green. REFERENCE: Inglese J, Shamu CE, Guy RK. 2007. Reporting data from high-throughput screening of small-molecule libraries. Nat Chem Biol. doi:10.1038/nchembio0807-438 Yasgar A, Shinn P, Jadhav A, Auld D, Michael S, Zheng W, Austin CP, Inglese J, Simeonov A. 2008. Compound Management for Quantitative High-Throughput Screening. J Lab Autom 13:79-89. doi:10.1016/j.jala.2007.12.004
Potency is the fitted concentration of half-maximal effect.

Row | Structure (SMILES) | Potency
1 | CCOc1ccccc1C(=O)N[C@@H]1CN(c2ncccn2)C[C@H]1CO | inactive
2 | O=C(c1cc(F)ccc1F)N1CCCCCC1c1nnc(-c2ccccc2)o1 (stereo unspecified) | inactive
3 | COCC(=O)NC1CCC12CCN(S(=O)(=O)c1c(C)noc1C)CC2 (stereo unspecified) | inactive
4 | O=C(Cc1cccc(F)c1)N1CCCC(Cc2nncn2-c2ccccc2)C1 (stereo unspecified) | inactive
5 | Oc1ccccc1CN1C[C@H](O)C[C@H]1c1nc(Cc2ccc(F)cc2Cl)no1 | inactive
6 | Cc1ccc(Cl)cc1NC(=O)CN1C(=O)NC2(CCC(C)CC2)C1=O (stereo unspecified) | inactive
7 | CCOc1ccc(-n2nc3ccc(NC(=O)c4ccc(OC)c(Cl)c4)cc3n2)cc1 | inactive
8 | O=C(CSc1nc(=O)[nH]c2c1CCCC2)Nc1cc(C(F)(F)F)ccc1Cl | inactive
9 | O=C(c1cc(F)ccc1F)N1CCCC(n2cc(-c3nc(C4CC4)no3)nn2)C1 (stereo unspecified) | inactive
10 | CCOC(=O)c1ccc(N2C(=O)c3[nH]nc(-c4ccccc4)c3C2c2ccc(C(C)C)cc2)cc1 (stereo unspecified) | 7.94 µM (active)
11 | CCN1c2cc(C(=O)Nc3ccc(F)c(C)c3)ccc2C(=O)N2CCCCC21 (stereo unspecified) | inactive
12 | COc1ccc(-c2nc3c(c(SCC(=O)Nc4ccc(C(=O)O)cc4)n2)Cc2ccccc2O3)cc1 | inactive
13 | Cc1cccc(C)c1NC(=O)N1CCC(OC2CCN(S(C)(=O)=O)CC2)CC1 | inactive
14 | COc1ccc(N2CC(c3noc(-c4ccc(C(C)(C)C)cc4)n3)CC2=O)cc1 (stereo unspecified) | inactive
15 | COC(=O)c1scc(-c2ccc(C)cc2)c1S(=O)(=O)Nc1cc(Cl)c(OC)cc1OC | 8.91 µM (active)
16 | COc1cccc(NC(=O)c2cnc3n[nH]c(-c4ccc(OC)cc4C)c3n2)c1 | inactive
17 | CCn1nccc1C(=O)N1CCCC(c2nc(-c3cccnc3)no2)CCNC(=O)CC1 (stereo unspecified) | inactive
18 | COc1nc2nc(CC3CC3)n(C)c2cc1-c1ccc(CO)cc1 | inactive
19 | CCC(C)NC(=O)CN1CN(c2ccccc2)C2(CCN(C(=O)c3ccccc3OC)CC2)C1=O (stereo unspecified) | inactive
20 | O=C(COc1ccc(F)cc1)N1CCC2(CC1)NCCc1c2[nH]c2ccccc12 | 10 µM (active)
21 | NC(=O)c1ccc(OC2CCN(C(=O)CCc3ccccc3)C2)nc1 (stereo unspecified) | inactive
22 | COC(=O)CNC(=O)N1CCOC(c2ccc(Cl)c(Cl)c2)C1 (stereo unspecified) | inactive
23 | CC(C)c1cc(C(=O)NCc2cccnc2Oc2ccc(F)cc2F)on1 | inactive
24 | Cc1ccccc1CCNC(=O)C1CCN(c2nc3ccccc3nc2C(F)(F)F)CC1 | inactive
25 | Cn1nnnc1SCCNCc1ccc(Cl)c(Cl)c1 | inactive
26 | CCOc1ccccc1CNC(=O)c1ccc(-n2c(C)cc3c2CCC(C)C3)cc1 (stereo unspecified) | 12.6 µM (active)
